Source: the supplement of paper PMC6555819

Experiments:
Experiment in all cases: PBM binding z-score (relative to random genomic background probes); higher = stronger binding; sequences stand for … in GC…GCGATTGACAGCGTAGAATGAAGG
[1] = system: FXR:RXRa (NR concentration 270 nM, RXRa partner concentration 90 nM)
How it was run: (§1)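 The probes on custom Agilent 4×180K protein-binding microarrays were double-stranded, with 34-nt variable regions bearing direct-repeat seeds, single-nucleotide variants, half-site ablations and random human genomic background sequences. Incubation lasted 1 h with ligand-free nuclear receptor dimers in PBS pH 7.4, 2% milk, 0.02% Triton X-100, 1 mM DTT, 0.2 mg/mL BSA and 0.4 mg/ml salmon testes DNA. Antibodies against each partner (one per run) detected bound dimers, and fluorescence scans were regression-normalized. Binding z-scores take the random background probes as reference.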

[2] = system: LXRa:RXRa (NR concentration 270 nM, RXRa partner concentration 90 nM)
How it was run: as §1

[3] = system: LXRa homodimer (NR concentration 270 nM)
How it was run: as §1

[4] = system: LXRb:RXRa (NR concentration 270 nM, RXRa partner concentration 90 nM)
How it was run: as §1

[5] = system: LXRb homodimer (NR concentration 270 nM)
How it was run: as §1

[6] = system: PPARa:RXRa (NR concentration 270 nM, RXRa partner concentration 90 nM)
How it was run: as §1

[7] = system: PPARg:RXRa (NR concentration 180 nM, RXRa partner concentration 90 nM)
How it was run: as §1

[8] = system: PPARg:RXRa 270nM:90nM, anti-RXR (NR concentration 270 nM, RXRa partner concentration 90 nM)
How it was run: as §1

[9] = system: PPARg:RXRa 30nM:10nM, anti-RXR (NR concentration 30 nM, RXRa partner concentration 10 nM)
How it was run: as §1

[10] = system: PPARg:RXRa 90nM:30nM, anti-RXR (NR concentration 90 nM, RXRa partner concentration 30 nM)
How it was run: as §1

CCAACTGGGCCACGAAAGGTCATTGATTCAGTGA
PBM binding z-score [1]: 3.69 | PBM binding z-score [2]: 5.09 | PBM binding z-score [3]: 4.15 | PBM binding z-score [4]: 4.41 | PBM binding z-score [5]: 0.134 | PBM binding z-score [6]: 4.75 | PBM binding z-score [7]: 4.7 | PBM binding z-score [8]: 4.74 | PBM binding z-score [9]: 1.7 | PBM binding z-score [10]: 3.62

CTACCAAGGTGACCAAGGTCGTTGATTACTATTC
PBM binding z-score [1]: 0.954 | PBM binding z-score [2]: 0.863 | PBM binding z-score [3]: 0.0331 | PBM binding z-score [4]: 1.37 | PBM binding z-score [5]: -0.415 | PBM binding z-score [6]: 1.82 | PBM binding z-score [7]: 0.763 | PBM binding z-score [8]: 0.769 | PBM binding z-score [9]: -0.239 | PBM binding z-score [10]: 0.452

TAGCCTAGGTCAGATCGGGCCTGTATACGCTATA
PBM binding z-score [1]: 1.56 | PBM binding z-score [2]: 0.715 | PBM binding z-score [3]: -0.411 | PBM binding z-score [4]: 0.501 | PBM binding z-score [5]: -0.0997 | PBM binding z-score [6]: 1.49 | PBM binding z-score [7]: 0.482 | PBM binding z-score [8]: 0.395 | PBM binding z-score [9]: -0.139 | PBM binding z-score [10]: 0.162

CGTCCAAGCTCATAGGAGGTCAGTGAAGACAGAT
PBM binding z-score [1]: 0.888 | PBM binding z-score [2]: 1.51 | PBM binding z-score [3]: 1.08 | PBM binding z-score [4]: 1.33 | PBM binding z-score [5]: -0.0875 | PBM binding z-score [6]: 1.92 | PBM binding z-score [7]: 0.491 | PBM binding z-score [8]: 0.292 | PBM binding z-score [9]: -0.158 | PBM binding z-score [10]: 0.173

ATCGAAAGGTAGACGAGGTGAGTATACACCGTTT
PBM binding z-score [1]: 0.276 | PBM binding z-score [2]: -0.145 | PBM binding z-score [3]: -0.253 | PBM binding z-score [4]: -0.306 | PBM binding z-score [5]: -0.37 | PBM binding z-score [6]: 0.231 | PBM binding z-score [7]: 0.859 | PBM binding z-score [8]: 0.249 | PBM binding z-score [9]: 0.55 | PBM binding z-score [10]: 0.0652

ACAGACAGGTGAGTAAAGGTAACTCAGCTGGACG
PBM binding z-score [1]: 0.171 | PBM binding z-score [2]: 0.4 | PBM binding z-score [3]: -0.568 | PBM binding z-score [4]: -0.0938 | PBM binding z-score [5]: -0.506 | PBM binding z-score [6]: 0.95 | PBM binding z-score [7]: 1.25 | PBM binding z-score [8]: 1.64 | PBM binding z-score [9]: 0.681 | PBM binding z-score [10]: 1.27

CATACTGGGTCAGCTAGGCCAGAGTAGGGACGGC
PBM binding z-score [1]: 0.696 | PBM binding z-score [2]: 0.526 | PBM binding z-score [3]: -0.513 | PBM binding z-score [4]: 0.249 | PBM binding z-score [5]: -0.198 | PBM binding z-score [6]: 2.16 | PBM binding z-score [7]: 3.45 | PBM binding z-score [8]: 2.95 | PBM binding z-score [9]: 0.499 | PBM binding z-score [10]: 2.06

CGTCAAAGTTCCAGGTAACGTAACAGAAAGCAGC
PBM binding z-score [1]: -0.0989 | PBM binding z-score [2]: -0.25 | PBM binding z-score [3]: -0.161 | PBM binding z-score [4]: 0.0165 | PBM binding z-score [5]: 0.0494 | PBM binding z-score [6]: 0.154 | PBM binding z-score [7]: 0.501 | PBM binding z-score [8]: 0.0886 | PBM binding z-score [9]: -0.125 | PBM binding z-score [10]: 0.0621

GCTAGTTGGTCAGTAAAAGGTCGCACACCGGTCG
PBM binding z-score [1]: 0.649 | PBM binding z-score [2]: 1.35 | PBM binding z-score [3]: 0.422 | PBM binding z-score [4]: 1.28 | PBM binding z-score [5]: -0.0717 | PBM binding z-score [6]: 2.31 | PBM binding z-score [7]: 0.999 | PBM binding z-score [8]: 2.68 | PBM binding z-score [9]: 0.448 | PBM binding z-score [10]: 2.08

ACAGACAGGTGAGTGAAGGTAACTCATCTGGACG
PBM binding z-score [1]: 0.0966 | PBM binding z-score [2]: -0.0411 | PBM binding z-score [3]: -0.402 | PBM binding z-score [4]: -0.512 | PBM binding z-score [5]: -0.306 | PBM binding z-score [6]: -0.155 | PBM binding z-score [7]: 0.684 | PBM binding z-score [8]: 0.0954 | PBM binding z-score [9]: 0.12 | PBM binding z-score [10]: -0.143

ACGGACAGGTGAGTGAAGGTAACTCAGCTGGACG
PBM binding z-score [1]: 0.715 | PBM binding z-score [2]: 0.141 | PBM binding z-score [3]: -0.591 | PBM binding z-score [4]: -0.294 | PBM binding z-score [5]: -0.864 | PBM binding z-score [6]: 0.253 | PBM binding z-score [7]: 0.452 | PBM binding z-score [8]: 0.12 | PBM binding z-score [9]: -0.363 | PBM binding z-score [10]: 0.0719

CCTTTCGGGTCAAGGTTATAGCACGGGTGGTACG
PBM binding z-score [1]: 5.72 | PBM binding z-score [2]: 3.85 | PBM binding z-score [3]: 0.197 | PBM binding z-score [4]: 3.11 | PBM binding z-score [5]: 0.545 | PBM binding z-score [6]: 5.06 | PBM binding z-score [7]: 4 | PBM binding z-score [8]: 5.1 | PBM binding z-score [9]: 1.91 | PBM binding z-score [10]: 4.2

GCGACTGGGGCTAAGCAGGTTACCATAAGGTTGG
PBM binding z-score [1]: -0.407 | PBM binding z-score [2]: -0.415 | PBM binding z-score [3]: -0.836 | PBM binding z-score [4]: -0.00625 | PBM binding z-score [5]: -0.83 | PBM binding z-score [6]: 0.342 | PBM binding z-score [7]: 0.147 | PBM binding z-score [8]: -0.288 | PBM binding z-score [9]: -0.707 | PBM binding z-score [10]: -0.68

TCATATAGGGAAAGGTGAAAGTCGAACGATATGA
PBM binding z-score [1]: 0.779 | PBM binding z-score [2]: 1.31 | PBM binding z-score [3]: -0.25 | PBM binding z-score [4]: 1.43 | PBM binding z-score [5]: -0.112 | PBM binding z-score [6]: 2.68 | PBM binding z-score [7]: 2.13 | PBM binding z-score [8]: 3.56 | PBM binding z-score [9]: 4.47 | PBM binding z-score [10]: 3.88

ACTAGCAGGCCAAGGGTCATTCAAGATTAGTCCG
PBM binding z-score [1]: 3.35 | PBM binding z-score [2]: 3.46 | PBM binding z-score [3]: 1.07 | PBM binding z-score [4]: 3.3 | PBM binding z-score [5]: -0.0105 | PBM binding z-score [6]: 4.72 | PBM binding z-score [7]: 7.69 | PBM binding z-score [8]: 7.28 | PBM binding z-score [9]: 5.9 | PBM binding z-score [10]: 7.5

GGTACAGGGTCAGCTAGAGGCCAGAGTATGGAAA
PBM binding z-score [1]: 4.99 | PBM binding z-score [2]: 2.87 | PBM binding z-score [3]: -0.106 | PBM binding z-score [4]: 2.67 | PBM binding z-score [5]: -0.0836 | PBM binding z-score [6]: 4.62 | PBM binding z-score [7]: 4.12 | PBM binding z-score [8]: 3.78 | PBM binding z-score [9]: 0.502 | PBM binding z-score [10]: 2.27

TTTAGTTGGTCACGGAGGTCACACACGACGGGTA
PBM binding z-score [1]: 3.66 | PBM binding z-score [2]: 3.83 | PBM binding z-score [3]: 3.02 | PBM binding z-score [4]: 3.45 | PBM binding z-score [5]: 1.48 | PBM binding z-score [6]: 4.21 | PBM binding z-score [7]: 4.64 | PBM binding z-score [8]: 4.76 | PBM binding z-score [9]: 2.06 | PBM binding z-score [10]: 3.63

GATACAGGGTCAGCTAGAGGCCAAAGTATGGAAA
PBM binding z-score [1]: 5.01 | PBM binding z-score [2]: 3.57 | PBM binding z-score [3]: 0.0556 | PBM binding z-score [4]: 3.09 | PBM binding z-score [5]: -0.391 | PBM binding z-score [6]: 4.59 | PBM binding z-score [7]: 3.94 | PBM binding z-score [8]: 3.58 | PBM binding z-score [9]: 1.03 | PBM binding z-score [10]: 2.36

CATTACGGGTCAAGGTTATAGCACGGGTGGTACG
PBM binding z-score [1]: 5.89 | PBM binding z-score [2]: 5.21 | PBM binding z-score [3]: 1.53 | PBM binding z-score [4]: 3.61 | PBM binding z-score [5]: 1.18 | PBM binding z-score [6]: 5.27 | PBM binding z-score [7]: 5.67 | PBM binding z-score [8]: 5.45 | PBM binding z-score [9]: 2.22 | PBM binding z-score [10]: 4.39

CAAACTAGGTCACACAGGTCAAAGTCCGTGCGTA
PBM binding z-score [1]: 5.67 | PBM binding z-score [2]: 5.43 | PBM binding z-score [3]: 4.2 | PBM binding z-score [4]: 4.82 | PBM binding z-score [5]: 0.995 | PBM binding z-score [6]: 5.71 | PBM binding z-score [7]: 9.3 | PBM binding z-score [8]: 7.72 | PBM binding z-score [9]: 5.14 | PBM binding z-score [10]: 7.46

ATCTCTAGGTAACAAGTTCAGTGACAGAGAGGAC
PBM binding z-score [1]: 0.767 | PBM binding z-score [2]: 0.889 | PBM binding z-score [3]: 0.72 | PBM binding z-score [4]: 0.57 | PBM binding z-score [5]: 0.85 | PBM binding z-score [6]: 1.52 | PBM binding z-score [7]: 1.61 | PBM binding z-score [8]: 2.21 | PBM binding z-score [9]: 0.948 | PBM binding z-score [10]: 1.88

CCTTACGGATCACTGACAGGTTATAGCATTTGGA
PBM binding z-score [1]: 0.345 | PBM binding z-score [2]: 0.818 | PBM binding z-score [3]: 0.768 | PBM binding z-score [4]: 0.559 | PBM binding z-score [5]: 0.661 | PBM binding z-score [6]: 0.447 | PBM binding z-score [7]: 0.638 | PBM binding z-score [8]: 0.275 | PBM binding z-score [9]: 0.461 | PBM binding z-score [10]: 0.192

CAAACTAGGTTAAGGTCAAAGTCGGTTTGTGCCA
PBM binding z-score [1]: 5.87 | PBM binding z-score [2]: 5.27 | PBM binding z-score [3]: 3.87 | PBM binding z-score [4]: 4.36 | PBM binding z-score [5]: 1.08 | PBM binding z-score [6]: 5.45 | PBM binding z-score [7]: 7.13 | PBM binding z-score [8]: 6.97 | PBM binding z-score [9]: 5.07 | PBM binding z-score [10]: 7.2

TTACCAAGGTGAAAGGTAGTTGATGCACGCCTTG
PBM binding z-score [1]: 0.796 | PBM binding z-score [2]: 0.851 | PBM binding z-score [3]: -0.137 | PBM binding z-score [4]: 0.456 | PBM binding z-score [5]: -0.64 | PBM binding z-score [6]: 2.7 | PBM binding z-score [7]: 3.76 | PBM binding z-score [8]: 4.56 | PBM binding z-score [9]: 2.81 | PBM binding z-score [10]: 4.51
